Rows were chosen to be rich in hits. Some 3.4% of all compounds tested hit in one or more screens of this group.
PLC-gamma1 inh – PLC-gamma1 (human) inhibition, primary screen. P19174. purified PLC-gamma1, fluorogenic substrate, fluorescence. inhibition, % at 12.2 µM. actives 0.84% (n = 370,000). AID 720700; in the data active = inhibition above about 9.5%
ADAM10 inh – inhibits human ADAM10 | recombinant ADAM10, EDANS/DABCYL FRET peptide cleavage, 3 h | inhibition, % at 7 µM | actives 0.62% (n = 370,000) | AID 720582;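 active = inhibition above a per-campaign cutoff equal to the mean of compounds falling between control-based bounds plus 3 SD, cut at about 20% in these data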;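 note: 0% = DMSO wells while the 100% control is not disclosed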
HGIII-sPLA2 inh – Blocks human group III sPLA2 activity; Q9NZ20; QFRET BODIPY PC-A2 liposome hydrolysis, fluorescence; inhibition, % at 12.2 µM; actives 0.56% (n = 370,000); AID 743126;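 active = inhibition above mean plus 3 SD of compounds lying within the high and low control bounds, cut at about 19% in these data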;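 note: 0% = median of test compound wells and 100% = no enzyme DMSO wells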
Target sequence (Q9NZ20 whole entry, looked up): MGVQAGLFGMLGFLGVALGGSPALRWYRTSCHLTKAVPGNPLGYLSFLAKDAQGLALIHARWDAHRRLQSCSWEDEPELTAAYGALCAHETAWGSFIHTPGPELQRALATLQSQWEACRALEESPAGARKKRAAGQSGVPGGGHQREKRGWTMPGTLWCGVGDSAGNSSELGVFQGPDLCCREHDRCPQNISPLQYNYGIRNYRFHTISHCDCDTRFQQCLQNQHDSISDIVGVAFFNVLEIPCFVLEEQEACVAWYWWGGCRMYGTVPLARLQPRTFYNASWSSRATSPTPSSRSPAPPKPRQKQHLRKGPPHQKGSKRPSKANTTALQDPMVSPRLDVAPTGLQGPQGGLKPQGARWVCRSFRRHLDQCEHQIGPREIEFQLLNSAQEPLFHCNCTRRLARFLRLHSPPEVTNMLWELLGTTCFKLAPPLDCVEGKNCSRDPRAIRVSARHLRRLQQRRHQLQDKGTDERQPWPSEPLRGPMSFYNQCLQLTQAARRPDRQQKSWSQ
PLC-beta3 inh – blocks human PLC-beta3 enzyme activity; Q01970; Purified PLC-beta3, fluorogenic substrate, fluorescence; inhibition, % at 12.2 µM; actives 0.18% (n = 370,000); in the data active = inhibition above about 11%;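 note: 0% = median of compound wells on plate and 100% = full blocker control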
KLK7 zymogen act – activators of human kallikrein-7 zymogen; P49862; purified proKLK7, EDANS-DABCYL substrate fluorescence; 100% is mature enzyme control, 0% vehicle; activation, % at 7 µM; actives 0.9% (n = 370,000); AID 652039;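 active = activation above the mean of all tested compounds plus 3 SD, computed per campaign excluding outliers beyond control limits, cut at about 13% in these data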
ADAM17 inh – inhibitors of human ADAM17 | inhibition, % at 6.95 µM | P78536 | actives 0.83% (n = 370,000) | recombinant ADAM17, EDANS/DABCYL FRET peptide cleavage;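 active = inhibition above the mean of compounds lying between control limits plus 3 SD, set per campaign, cut at about 8.5% in these data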;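 note: 0% = DMSO-only wells as the low control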
* marks the source's active call; other numbers are inactive results; i = inactive; x = not tested or not shown.

SMILES	PLC-gamma1 inh	ADAM10 inh	HGIII-sPLA2 inh	PLC-beta3 inh	KLK7 zymogen act	ADAM17 inh
Cc1ccc(S(=O)(=O)N2CCCC2CNC(=O)c2ccccc2)cc1 (stereo not drawn)	-0.3	-3.2	-8.3	-8.2	0.9	1.1
O=C1N[C@@H](Cc2c[nH]c3ccccc23)COC(=O)[C@H](Cc2ccc(F)cc2)C/C=C\C[C@@H]1CC(=O)N(CCO)Cc1ccccc1	0.4	10.2	-72.5	-0.3	0.9	4.3
Cc1nc(C)c(-c2nnc(-c3ccccc3Cl)o2)cc1C(=O)NN	-5.3	5.2	6.9	-12.8	0.1	-1.0
C[C@@H](C(=O)NCCc1ccccc1)N1C(=O)N2CCc3c([nH]c4ccccc34)[C@@]2(C)C1=O	2.0	-7.3	-27.4	0.8	0.0	-0.2
Cc1ccc(-c2cc(C(=O)N3CCOCC3)c3ccccc3n2)o1	i	i	6.6	i	111.7*	i
C[C@H](CO)N1C[C@H](C)[C@@H](CN(C)Cc2ccc(Oc3ccccc3)cc2)Oc2c(NC(=O)C3CC3)cccc2C1=O	2.0	22.4*	-27.7	3.8	0.4	8.1
CCOc1ccc(NCc2nc3ccccc3n2CCOc2ccccc2)cc1	7.0	29.9*	11.0	-1.8	-0.1	7.0
CCN1C(=O)[C@H]2[C@@H](c3ccc(C)cc3)N3C(=O)N(c4ccccc4)C(=O)[C@@]3(Cc3ccccc3)[C@H]2C1=O	2.5	-0.9	-1.2	1.6	1.2	-2.5
CC(C)c1ccc(NCCC(=O)c2cccs2)cc1	0.4	-3.7	27.4*	-5.8	0.7	1.2
C(=N\Nc1nc2ccccc2[nH]1)/c1ccccn1	-0.4	-0.7	12.2	0.1	-0.4	-1.9
Nc1ccc(-n2nc3ccccc3n2)cc1	i	-154.1	5.4	i	0.3	-45.4
CCCCCCCCCCCCCCCC[n+]1ccc(/C=N/O)cc1	17.1*	18.1	-14.4	4.9	0.2	0.9
Oc1ccc(/C=N/n2c(COc3ccccc3)n[nH]c2=S)c(O)c1	-2.7	-1.9	4.3	-11.4	-2.1	-1.1
O=C1CC(N2CCN(c3ccc(F)cc3)CC2)C(=O)N1Cc1ccccc1 (stereo not drawn)	-1.5	-3.0	7.8	1.2	0.1	-0.3
Cc1nc2scc(C)n2c(=O)c1S(=O)(=O)N1CCN(c2ccc([N+](=O)[O-])cc2)CC1	5.4	3.8	3.9	-2.3	-0.2	-0.8
COc1ccc(OC)c(NC(=O)COC(=O)Cc2ccc(Br)cc2)c1	-1.3	8.5	-15.7	-2.6	0.2	2.3
CCOC(=O)c1cnn(-c2c(Cc3ccccc3)c(C)nc3c(-c4ccccc4)c(C)nn23)c1N	5.5	10.0	2.2	-3.4	-0.6	10.0*
Cc1ccc(OCCOc2c(Cl)cc(Cl)cc2Cl)c([N+](=O)[O-])n1	-0.3	6.2	-2.5	1.4	x	3.3
Cc1cccn2c(=O)c3cc(C(=O)NCc4ccco4)c(=N)n(CCc4ccccc4)c3nc12	-379.9	i	-3.3	i	18.2*	-481.9
Cc1nc(-c2ccc(F)cc2)c(CC(=O)N(C)CC(=O)Nc2ccccc2Cl)s1	-2.0	-0.8	-2.2	0.5	-0.1	-2.1
CCc1cc(Cn2nc(-c3ccccc3)cc2C(=O)NCc2cccs2)on1	3.8	37.1*	-17.4	4.7	0.8	16.3*
COc1ccccc1CNC(=O)CSc1ccc(C(=O)Nc2ccccc2OC)cc1[N+](=O)[O-]	-0.9	-2.6	-2.1	4.2	-0.4	1.6
COc1ccc(NC(=O)COc2ccc(/C=C/c3cccc[n+]3C)cc2OC)cc1	-225.7	-15.5	-0.3	-294.8	3.8	-6.3
Cc1cc(C)c(NC(=O)c2cccs2)c(C)c1NC(=O)c1cccs1	-0.5	0.3	1.4	-4.0	-0.1	-1.4
COCCN(C(=O)c1cc(OC)c(OC)c(OC)c1)c1c(N)n(Cc2ccccc2)c(=O)[nH]c1=O	-0.8	-13.6	14.4	-1.6	-0.5	-4.4
SMILES	PLC-gamma1 inh	ADAM10 inh	HGIII-sPLA2 inh	PLC-beta3 inh	KLK7 zymogen act	ADAM17 inh
CN(C)S(=O)(=O)c1cccc(-c2nnc(SCc3ccc4c(c3)OCCO4)o2)c1	7.7	20.4*	-24.3	3.2	0.1	11.6*
CCN(c1cccc(C)c1)S(=O)(=O)c1ccc2c3c(cccc13)C(=O)N2	-165.2	-15.3	-27.5	-200.3	-1.4	-7.0
Cc1cccc(-c2nnc(SCC(=O)Nc3ccc(OCc4ccccc4)cc3)n2Cc2ccco2)c1	7.9	10.6	-5.7	2.2	1.0	4.3
CC12CCC(=O)C=C1CCC1C2CCC2(C)C(c3csc(N)n3)CCC12 (stereo not drawn)	0.3	23.6*	-8.7	0.0	0.4	1.5
COc1ccc(NC(=O)N(C)C[C@@H]2OCc3cnnn3CCCC(=O)N([C@@H](C)CO)C[C@@H]2C)cc1	2.7	-21.6	9.7	-2.0	-0.5	-3.8
CCOC(=O)CCC(=O)c1c(C)oc2ccc(OC)cc12	-0.1	0.1	10.3	-2.0	-0.6	9.9*
CC(NCc1ccco1)C(=O)N1CCCC1 (stereo not drawn)	-3.0	-11.1	13.1	-3.4	0.2	0.9
COC(=O)CNC(=O)C1Cc2ccccc2CN1S(=O)(=O)c1ccc(F)cc1 (stereo not drawn)	9.6*	9.6	10.5	-0.6	-0.4	4.2
CC1=NN(c2ccccc2)C(=O)/C1=C\c1ccc(Oc2ccc([N+](=O)[O-])cc2[N+](=O)[O-])cc1	19.8*	6.0	8.2	4.5	-0.3	3.2
C[C@H](CO)N1C[C@H](C)[C@@H](CN(C)CC2CCCCC2)Oc2c(NS(=O)(=O)c3ccccc3)cccc2C1=O	6.5	3.2	-3.8	11.2*	0.5	3.7
CCOC(=O)c1c(C)oc2ccc(O)c(CN3CCCCC3)c12	1.7	1.6	-10.8	3.2	0.1	-3.6
COc1ccc(/C=C2\CCCC3C2=NN(C(=O)COC(=O)CNC(=O)c2ccccc2)C3c2ccc(OC)cc2)cc1 (stereo not drawn)	-0.3	21.2*	-15.2	-5.3	-0.3	3.7
CC(NC(=O)OCc1ccccc1)C(=O)Oc1cc2oc(=O)cc(-c3ccccc3)c2cc1Cl (stereo not drawn)	i	-305.0	-12.8	i	23.5*	-90.2
O=C(CSc1nnc(-c2ccc(S(=O)(=O)N3CCCC3)cc2)o1)NCC1CCCO1 (stereo not drawn)	-1.2	-3.5	2.7	-1.2	-0.5	-5.1
COc1cccc(C2c3c(oc4ccccc4c3=O)C(=O)N2c2ccccn2)c1 (stereo not drawn)	-4.1	-27.3	19.7*	-12.4	0.7	-2.3
CCOC(=O)c1c(C)[nH]c(N=Nc2ccc(C)cc2)c1C	9.2	10.1	-15.9	5.8	0.2	14.9*
O=c1oc2ccccc2c2oc3cc(O)c(O)cc3c12	i	-1.8	21.6*	i	-0.2	-3.0
O=C(CC1CCCC1)N1CC[C@H]2[C@H](CCCN2Cc2ccccc2)C1	1.8	5.2	1.4	3.1	-0.1	-2.0

Assay outcomes deposited in PubChem by The Scripps Research Institute Molecular Screening Center.
